PMC7862700, “An all-to-all approach to the identification of sequence-specific readers for epigenetic DNA modifications on cytosine”

Columns and labels:
Experiment in all cases: DAPPL (digital affinity profiling via proximity ligation, sequencing); 10 mM Tris-HCl pH 7.5, 50 mM NaCl, 1 mM DTT, 4% glycerol, room temperature, 30 min; GST-TFs on glutathione beads, 16-mer random dsDNA library, 0.1% formaldehyde crosslink after washing; high values mean tight binding
[1] = target: T1, FEV (Homo sapiens, UniProt Q99581 1-238); conditions: protein: recombinant; tags: N-terminal GST; dsDNA, one strand shown
T1 sequence: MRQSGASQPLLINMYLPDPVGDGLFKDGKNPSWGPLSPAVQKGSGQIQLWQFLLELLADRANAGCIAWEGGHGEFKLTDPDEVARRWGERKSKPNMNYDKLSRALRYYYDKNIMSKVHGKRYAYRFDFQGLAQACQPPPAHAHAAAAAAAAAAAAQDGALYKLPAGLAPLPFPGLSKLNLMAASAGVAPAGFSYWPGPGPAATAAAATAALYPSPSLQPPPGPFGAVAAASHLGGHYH
Procedure, shortened: (§1)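 Binding signal is given per hexamer as its read frequency for a factor divided by its frequency in the tag-only sample. GST-fused human transcription factors were expressed in yeast, captured on glutathione beads, barcoded with DNA and pooled with that sample, then incubated with 200 nmole of a 16-mer random double-stranded DNA library in Tris/NaCl/DTT/glycerol buffer for 30 min at room temperature. The pools were then washed, crosslinked, proximity-ligated, amplified by PCR and sequenced on an Illumina NextSeq500.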

[2] = target: ETV5 (Homo sapiens, UniProt P41161 1-510); conditions: protein: recombinant; tags: N-terminal GST; dsDNA, one strand shown
Procedure, shortened: as §1

[3] = target: HSF1 (Homo sapiens, UniProt Q00613 1-529); conditions: protein: recombinant; tags: N-terminal GST; chain copies: 3; dsDNA, one strand shown
Procedure, shortened: as §1

[4] = target: T2, SPIC (Homo sapiens, UniProt Q8N5J4 1-248); conditions: protein: recombinant; tags: N-terminal GST; dsDNA, one strand shown
T2 sequence: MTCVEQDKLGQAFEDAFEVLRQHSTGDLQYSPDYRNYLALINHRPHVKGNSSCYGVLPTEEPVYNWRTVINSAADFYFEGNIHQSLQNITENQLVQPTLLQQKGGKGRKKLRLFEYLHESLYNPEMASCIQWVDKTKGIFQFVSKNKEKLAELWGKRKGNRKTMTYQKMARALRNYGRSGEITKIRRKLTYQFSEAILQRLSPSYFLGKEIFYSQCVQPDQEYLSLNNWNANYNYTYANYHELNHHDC
Procedure, shortened: as §1

[5] = target: ELF4 (Homo sapiens, UniProt Q99607 1-663); conditions: protein: recombinant; tags: N-terminal GST; dsDNA, one strand shown
Procedure, shortened: as §1

[6] = target: T3, ELK4 (Homo sapiens, UniProt P28324-2 1-405); conditions: protein: recombinant; tags: N-terminal GST; dsDNA, one strand shown
T3 sequence: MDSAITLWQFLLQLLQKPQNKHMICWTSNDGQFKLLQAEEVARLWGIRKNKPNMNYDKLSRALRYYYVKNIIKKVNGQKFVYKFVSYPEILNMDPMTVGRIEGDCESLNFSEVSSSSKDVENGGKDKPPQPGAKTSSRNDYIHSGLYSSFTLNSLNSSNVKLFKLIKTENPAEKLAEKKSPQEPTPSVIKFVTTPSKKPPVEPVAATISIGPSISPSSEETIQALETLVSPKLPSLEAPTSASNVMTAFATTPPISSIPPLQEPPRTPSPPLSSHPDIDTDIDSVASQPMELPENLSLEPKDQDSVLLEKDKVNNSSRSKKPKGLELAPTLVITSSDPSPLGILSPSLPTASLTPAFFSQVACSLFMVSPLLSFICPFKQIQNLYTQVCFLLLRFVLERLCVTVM
Procedure, shortened: as §1

[7] = target: T4, ETV2 (Homo sapiens, UniProt O00321 1-342); conditions: protein: recombinant; tags: N-terminal GST; dsDNA, one strand shown
T4 sequence: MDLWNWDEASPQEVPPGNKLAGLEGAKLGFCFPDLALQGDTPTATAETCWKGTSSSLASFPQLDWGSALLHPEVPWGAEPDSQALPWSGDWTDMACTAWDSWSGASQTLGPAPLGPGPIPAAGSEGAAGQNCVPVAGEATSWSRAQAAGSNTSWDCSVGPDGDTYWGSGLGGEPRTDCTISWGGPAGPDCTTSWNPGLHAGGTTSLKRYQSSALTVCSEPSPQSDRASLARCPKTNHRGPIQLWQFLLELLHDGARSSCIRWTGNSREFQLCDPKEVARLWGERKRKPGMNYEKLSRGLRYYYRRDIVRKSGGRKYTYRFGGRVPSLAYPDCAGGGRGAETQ
Procedure, shortened: as §1

[8] = target: T5, ELF3 (Homo sapiens, UniProt P78545 1-371); conditions: protein: recombinant; tags: N-terminal GST; dsDNA, one strand shown
T5 sequence: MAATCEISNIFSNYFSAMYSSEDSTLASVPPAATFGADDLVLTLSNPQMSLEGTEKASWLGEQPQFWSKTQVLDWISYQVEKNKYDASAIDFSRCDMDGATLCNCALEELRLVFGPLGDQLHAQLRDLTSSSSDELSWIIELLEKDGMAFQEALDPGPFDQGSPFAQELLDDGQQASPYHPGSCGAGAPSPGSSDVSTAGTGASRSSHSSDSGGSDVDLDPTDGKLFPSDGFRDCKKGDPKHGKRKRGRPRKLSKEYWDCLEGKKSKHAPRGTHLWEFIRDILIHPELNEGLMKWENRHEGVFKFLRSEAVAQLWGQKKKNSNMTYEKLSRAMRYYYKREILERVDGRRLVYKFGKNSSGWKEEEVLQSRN
Procedure, shortened: as §1

[9] = target: CRX (Homo sapiens, UniProt O43186 1-299); conditions: protein: recombinant; tags: N-terminal GST; dsDNA, one strand shown
Procedure, shortened: as §1

[10] = target: ETV1 (Homo sapiens, UniProt P50549 1-477); conditions: protein: recombinant; tags: N-terminal GST; dsDNA, one strand shown
Procedure, shortened: as §1

[11] = target: T6, ERF (Homo sapiens, UniProt P50548 1-548); conditions: protein: recombinant; tags: N-terminal GST; dsDNA, one strand shown
T6 sequence: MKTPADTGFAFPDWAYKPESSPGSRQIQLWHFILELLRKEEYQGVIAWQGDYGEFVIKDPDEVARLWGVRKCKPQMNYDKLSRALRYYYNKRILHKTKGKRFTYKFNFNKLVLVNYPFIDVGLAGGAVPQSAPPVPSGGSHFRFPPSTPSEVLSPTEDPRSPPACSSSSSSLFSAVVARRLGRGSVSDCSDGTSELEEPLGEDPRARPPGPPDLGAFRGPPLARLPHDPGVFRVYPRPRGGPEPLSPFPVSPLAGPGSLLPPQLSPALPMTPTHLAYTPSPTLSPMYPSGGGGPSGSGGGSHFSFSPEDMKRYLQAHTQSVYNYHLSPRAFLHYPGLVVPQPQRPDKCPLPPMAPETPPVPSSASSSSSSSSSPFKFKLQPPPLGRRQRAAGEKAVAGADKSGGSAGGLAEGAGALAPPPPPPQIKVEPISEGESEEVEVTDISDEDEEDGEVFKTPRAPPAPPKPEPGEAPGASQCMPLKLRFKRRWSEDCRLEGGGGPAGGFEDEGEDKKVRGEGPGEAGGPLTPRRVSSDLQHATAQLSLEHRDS
Procedure, shortened: as §1

[12] = target: T7, ETV3L (Homo sapiens, UniProt Q6ZN32 1-361); conditions: protein: recombinant; tags: N-terminal GST; dsDNA, one strand shown
T7 sequence: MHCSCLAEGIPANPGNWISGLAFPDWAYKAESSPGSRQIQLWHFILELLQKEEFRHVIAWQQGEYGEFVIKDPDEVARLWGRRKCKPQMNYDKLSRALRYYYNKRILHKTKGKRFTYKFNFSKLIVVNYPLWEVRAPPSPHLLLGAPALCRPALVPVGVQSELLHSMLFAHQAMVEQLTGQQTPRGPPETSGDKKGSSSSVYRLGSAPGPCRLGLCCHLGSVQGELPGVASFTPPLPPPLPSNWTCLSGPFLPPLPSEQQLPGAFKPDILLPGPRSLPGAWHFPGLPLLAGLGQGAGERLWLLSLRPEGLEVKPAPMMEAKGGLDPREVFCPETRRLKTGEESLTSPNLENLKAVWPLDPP
Procedure, shortened: as §1

[13] = target: T8, ETS2 (Homo sapiens, UniProt P15036 1-469); conditions: protein: recombinant; tags: N-terminal GST; dsDNA, one strand shown
T8 sequence: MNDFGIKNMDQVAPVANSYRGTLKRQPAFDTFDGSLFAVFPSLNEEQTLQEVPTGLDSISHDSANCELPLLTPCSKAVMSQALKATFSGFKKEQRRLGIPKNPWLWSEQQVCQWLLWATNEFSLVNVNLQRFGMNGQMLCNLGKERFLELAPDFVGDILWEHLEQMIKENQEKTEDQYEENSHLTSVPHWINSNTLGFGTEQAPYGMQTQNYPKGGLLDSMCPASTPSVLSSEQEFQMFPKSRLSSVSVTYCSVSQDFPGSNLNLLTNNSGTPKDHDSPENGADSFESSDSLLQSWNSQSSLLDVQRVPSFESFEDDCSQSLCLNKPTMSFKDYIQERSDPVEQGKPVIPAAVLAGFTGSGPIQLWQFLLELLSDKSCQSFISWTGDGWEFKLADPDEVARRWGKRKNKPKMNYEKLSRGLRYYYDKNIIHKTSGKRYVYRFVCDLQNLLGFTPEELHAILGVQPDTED
Procedure, shortened: as §1

[14] = target: T9, SPDEF (Homo sapiens, UniProt O95238 1-335); conditions: protein: recombinant; tags: N-terminal GST; dsDNA, one strand shown
T9 sequence: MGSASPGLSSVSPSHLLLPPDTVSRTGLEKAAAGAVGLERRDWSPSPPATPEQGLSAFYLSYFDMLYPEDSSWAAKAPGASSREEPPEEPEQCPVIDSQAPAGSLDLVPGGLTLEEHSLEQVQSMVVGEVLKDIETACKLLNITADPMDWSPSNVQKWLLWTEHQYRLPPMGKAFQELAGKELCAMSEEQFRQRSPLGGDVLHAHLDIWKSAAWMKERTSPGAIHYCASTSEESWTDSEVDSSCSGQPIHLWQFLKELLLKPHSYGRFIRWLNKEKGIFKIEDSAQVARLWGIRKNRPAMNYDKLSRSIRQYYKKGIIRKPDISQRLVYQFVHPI
Procedure, shortened: as §1

[15] = target: T10, ETV7 (Homo sapiens, UniProt Q9Y603 1-341); conditions: protein: recombinant; tags: N-terminal GST; dsDNA, one strand shown
T10 sequence: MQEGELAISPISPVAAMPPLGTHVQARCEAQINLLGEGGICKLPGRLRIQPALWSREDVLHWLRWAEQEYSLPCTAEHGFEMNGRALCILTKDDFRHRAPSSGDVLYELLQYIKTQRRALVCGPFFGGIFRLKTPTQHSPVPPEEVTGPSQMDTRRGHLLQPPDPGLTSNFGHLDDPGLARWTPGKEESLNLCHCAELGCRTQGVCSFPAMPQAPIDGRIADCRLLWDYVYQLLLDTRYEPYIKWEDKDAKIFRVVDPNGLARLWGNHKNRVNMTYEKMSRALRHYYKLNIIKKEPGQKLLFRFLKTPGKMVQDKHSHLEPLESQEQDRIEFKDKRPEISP
Procedure, shortened: as §1

[16] = target: T11, ELF5 (Homo sapiens, UniProt Q9UKW6-2 1-255); conditions: protein: recombinant; tags: N-terminal GST; dsDNA, one strand shown
T11 sequence: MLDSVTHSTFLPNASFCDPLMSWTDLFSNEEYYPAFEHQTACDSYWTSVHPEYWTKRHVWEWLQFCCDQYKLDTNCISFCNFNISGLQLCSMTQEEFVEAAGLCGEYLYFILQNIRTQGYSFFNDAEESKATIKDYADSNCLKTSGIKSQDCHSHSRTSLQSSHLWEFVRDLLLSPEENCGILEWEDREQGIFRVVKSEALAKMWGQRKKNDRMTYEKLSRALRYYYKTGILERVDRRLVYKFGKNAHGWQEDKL
Procedure, shortened: as §1

[17] = target: T12, ETV3 (Homo sapiens, UniProt P41162-2 1-143); conditions: protein: recombinant; tags: N-terminal GST; dsDNA, one strand shown
T12 sequence: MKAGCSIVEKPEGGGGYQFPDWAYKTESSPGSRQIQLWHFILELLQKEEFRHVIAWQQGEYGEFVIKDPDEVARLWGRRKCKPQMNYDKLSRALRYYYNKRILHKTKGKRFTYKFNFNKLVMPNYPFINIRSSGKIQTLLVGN
Procedure, shortened: as §1

[18] = target: ETV6 (Homo sapiens, UniProt P41212 1-452); conditions: protein: recombinant; tags: N-terminal GST; dsDNA, one strand shown
Procedure, shortened: as §1

Chain of ETV6 (P41212 whole entry): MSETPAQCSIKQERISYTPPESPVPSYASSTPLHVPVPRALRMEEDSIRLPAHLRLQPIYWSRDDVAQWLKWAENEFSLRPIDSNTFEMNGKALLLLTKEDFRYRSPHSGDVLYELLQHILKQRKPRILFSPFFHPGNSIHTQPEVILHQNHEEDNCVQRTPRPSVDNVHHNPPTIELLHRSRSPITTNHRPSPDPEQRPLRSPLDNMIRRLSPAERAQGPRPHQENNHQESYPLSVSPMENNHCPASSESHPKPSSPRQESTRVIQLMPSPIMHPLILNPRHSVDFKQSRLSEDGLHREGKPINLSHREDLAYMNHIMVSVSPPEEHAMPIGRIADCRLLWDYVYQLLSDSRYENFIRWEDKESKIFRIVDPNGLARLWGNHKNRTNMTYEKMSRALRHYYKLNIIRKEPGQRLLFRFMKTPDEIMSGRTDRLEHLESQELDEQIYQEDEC
Chain of HSF1 (Q00613 whole entry): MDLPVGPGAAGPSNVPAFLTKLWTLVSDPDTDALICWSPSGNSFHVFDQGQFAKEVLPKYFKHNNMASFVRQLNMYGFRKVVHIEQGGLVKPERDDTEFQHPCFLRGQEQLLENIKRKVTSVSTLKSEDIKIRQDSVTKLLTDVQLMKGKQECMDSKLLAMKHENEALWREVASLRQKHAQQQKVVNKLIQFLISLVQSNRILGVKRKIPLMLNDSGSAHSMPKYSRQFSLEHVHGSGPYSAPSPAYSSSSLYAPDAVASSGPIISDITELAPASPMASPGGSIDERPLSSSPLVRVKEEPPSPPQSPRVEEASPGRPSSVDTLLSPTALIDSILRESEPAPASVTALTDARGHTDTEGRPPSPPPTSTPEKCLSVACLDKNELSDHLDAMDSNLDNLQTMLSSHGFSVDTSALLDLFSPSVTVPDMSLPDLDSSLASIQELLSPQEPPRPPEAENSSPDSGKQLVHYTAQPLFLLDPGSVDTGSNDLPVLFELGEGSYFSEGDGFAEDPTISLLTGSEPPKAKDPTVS
Chain of ETV1 (P50549 whole entry): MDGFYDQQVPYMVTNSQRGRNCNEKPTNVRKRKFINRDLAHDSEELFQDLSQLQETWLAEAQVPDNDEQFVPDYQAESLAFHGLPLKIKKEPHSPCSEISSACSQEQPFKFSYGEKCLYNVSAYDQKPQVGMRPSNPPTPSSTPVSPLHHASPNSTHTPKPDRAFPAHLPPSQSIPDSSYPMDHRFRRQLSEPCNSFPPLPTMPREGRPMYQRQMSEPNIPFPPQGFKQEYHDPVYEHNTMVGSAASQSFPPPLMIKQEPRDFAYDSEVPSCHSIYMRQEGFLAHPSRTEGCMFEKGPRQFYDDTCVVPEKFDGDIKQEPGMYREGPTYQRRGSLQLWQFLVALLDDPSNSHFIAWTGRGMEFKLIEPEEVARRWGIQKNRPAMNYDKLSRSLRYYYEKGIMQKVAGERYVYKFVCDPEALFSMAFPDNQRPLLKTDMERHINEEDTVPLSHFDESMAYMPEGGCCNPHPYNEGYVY
Chain of ETV5 (P41161 whole entry): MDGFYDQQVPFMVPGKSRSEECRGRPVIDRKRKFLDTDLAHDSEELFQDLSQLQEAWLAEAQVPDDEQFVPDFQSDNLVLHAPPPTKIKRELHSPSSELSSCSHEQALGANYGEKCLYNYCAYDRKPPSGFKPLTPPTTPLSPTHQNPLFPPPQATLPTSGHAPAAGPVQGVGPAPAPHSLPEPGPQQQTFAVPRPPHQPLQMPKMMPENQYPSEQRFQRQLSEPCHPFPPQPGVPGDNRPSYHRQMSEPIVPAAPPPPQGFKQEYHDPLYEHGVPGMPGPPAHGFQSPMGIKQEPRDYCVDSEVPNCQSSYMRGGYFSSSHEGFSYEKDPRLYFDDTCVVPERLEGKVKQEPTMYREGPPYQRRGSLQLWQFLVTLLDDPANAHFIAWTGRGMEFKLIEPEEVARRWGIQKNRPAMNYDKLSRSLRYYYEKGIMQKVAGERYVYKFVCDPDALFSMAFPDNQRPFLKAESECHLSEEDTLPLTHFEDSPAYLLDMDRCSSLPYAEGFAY
Chain of ELF4 (Q99607 whole entry): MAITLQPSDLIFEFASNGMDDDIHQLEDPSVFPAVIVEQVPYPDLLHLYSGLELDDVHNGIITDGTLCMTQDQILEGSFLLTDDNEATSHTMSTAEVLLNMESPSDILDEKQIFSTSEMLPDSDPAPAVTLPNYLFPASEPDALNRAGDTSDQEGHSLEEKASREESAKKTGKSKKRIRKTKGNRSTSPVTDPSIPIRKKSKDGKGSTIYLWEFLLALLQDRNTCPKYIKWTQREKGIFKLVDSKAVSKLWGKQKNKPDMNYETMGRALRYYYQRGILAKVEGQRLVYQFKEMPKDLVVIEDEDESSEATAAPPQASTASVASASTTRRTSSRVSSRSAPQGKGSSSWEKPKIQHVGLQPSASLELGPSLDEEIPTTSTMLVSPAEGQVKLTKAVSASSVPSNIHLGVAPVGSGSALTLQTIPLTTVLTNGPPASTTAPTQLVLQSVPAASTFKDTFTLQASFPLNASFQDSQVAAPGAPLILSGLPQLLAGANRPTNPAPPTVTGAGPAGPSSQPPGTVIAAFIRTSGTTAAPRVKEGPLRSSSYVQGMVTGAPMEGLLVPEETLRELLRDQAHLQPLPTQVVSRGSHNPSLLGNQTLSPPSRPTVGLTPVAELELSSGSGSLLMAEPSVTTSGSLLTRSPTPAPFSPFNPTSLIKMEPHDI
Chain of CRX (O43186 whole entry): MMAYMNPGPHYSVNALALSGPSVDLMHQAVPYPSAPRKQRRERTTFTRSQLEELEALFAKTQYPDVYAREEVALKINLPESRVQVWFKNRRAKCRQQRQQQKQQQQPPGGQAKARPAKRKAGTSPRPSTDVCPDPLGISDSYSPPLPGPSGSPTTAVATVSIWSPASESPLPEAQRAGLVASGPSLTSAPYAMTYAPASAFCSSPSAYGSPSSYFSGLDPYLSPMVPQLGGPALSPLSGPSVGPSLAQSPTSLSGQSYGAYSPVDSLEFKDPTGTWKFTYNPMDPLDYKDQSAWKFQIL

CTGTCT
binding signal [1]: 1.42 fold enrichment (6-mer frequency, TF over GST control)
binding signal [2]: 1.4 fold enrichment (6-mer frequency, TF over GST control)
binding signal [3]: 1.22 fold enrichment (6-mer frequency, TF over GST control)
binding signal [4]: 1.56 fold enrichment (6-mer frequency, TF over GST control)
binding signal [5]: 1.38 fold enrichment (6-mer frequency, TF over GST control)
binding signal [6]: 1.46 fold enrichment (6-mer frequency, TF over GST control)
binding signal [7]: 1.26 fold enrichment (6-mer frequency, TF over GST control)
binding signal [8]: 1.47 fold enrichment (6-mer frequency, TF over GST control)
binding signal [9]: 1.09 fold enrichment (6-mer frequency, TF over GST control)
binding signal [10]: 1.4 fold enrichment (6-mer frequency, TF over GST control)
binding signal [11]: 1.37 fold enrichment (6-mer frequency, TF over GST control)
binding signal [12]: 1.37 fold enrichment (6-mer frequency, TF over GST control)
binding signal [13]: 1.4 fold enrichment (6-mer frequency, TF over GST control)
binding signal [14]: 1.44 fold enrichment (6-mer frequency, TF over GST control)
binding signal [15]: 1.53 fold enrichment (6-mer frequency, TF over GST control)
binding signal [16]: 1.28 fold enrichment (6-mer frequency, TF over GST control)
binding signal [17]: 1.45 fold enrichment (6-mer frequency, TF over GST control)
binding signal [18]: 1.32 fold enrichment (6-mer frequency, TF over GST control)
